Screening data as filed in PubChem.
V-ATPase pH: alters yeast V-ATPase proton transport. AID 504577. S. cerevisiae, pHLuorin cytosolic pH fluorescence. response, % at 10 µM. 350,000 tested, 0.37% active; in the data active means response mostly above about 7.3%, no sharp cut-off; inactive means mostly below about 5.4%; further: actives read high
TIM10 inh: TIM10 yeast growth inhibition | S. cerevisiae TIM10 strain growth, BacTiter-Glo luminescence, 24 h | inhibition, % at 10 µM | AID 463195 | 330,000 tested, 1.4% active;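 active means inhibition of 40% or more at the single tested concentration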;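 further: wild-type TIM10 isogenic control strain grown at permissive 25 °C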
tim10-1 inh: inhibits growth of tim10-1 mutant yeast | inhibition, % at 20 µM | S. cerevisiae tim10-1 ts strain growth, BacTiter-Glo, 24 h | 330,000 tested, 2.2% active;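 active means inhibition of at least 40%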;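 further: mutant grown at 25 °C; 0% = DMSO wells with yeast and 100% = wells holding no yeast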
tim23-1 inh: tim23-1 yeast growth inhibition; 330,000 tested, 1.3% active; S. cerevisiae tim23-1 growth, BacTiter-Glo luminescence, 24 h; inhibition, % at 20 µM;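 active means growth inhibition of the mutant yeast at or above 50%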;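 further: temperature-sensitive mutant grown at 25 °C; plate controls were DMSO-treated mutant yeast for no effect and medium wells lacking yeast for full effect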
NLRP3 yeast inh: inhibitors of NALP3 inflammasome in yeast. Yeast reconstituted NLRP3/ASC/caspase-1, beta-gal luminescence, 24 h. inhibition, % at 10 µM. 330,000 tested, 0.39% active;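 active means inhibition of 50% or more; inactive means inhibition below 50%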;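 further: plate controls were induced DMSO wells for no effect and uninduced yeast grown without galactose for full effect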
NALP1 inh: inhibitors of NALP1 inflammasome in yeast | inhibition, % at 10 µM | S. cerevisiae NALP1/ASC/caspase-1 growth, X-gal OD620, 72 h | 280,000 tested, 0.61% active; in the data active means inhibition mostly above about 24%, no sharp cut-off; inactive means mostly below about 32%
TIM10 conf: confirmation of TIM10 yeast growth inhibitors. shares compounds with TIM10 inh. S. cerevisiae tim10 strain growth, BacTiter-Glo luminescence, 24 h. inhibition, % at 10 µM. 4,600 tested, 63% active. AID 463215;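 active means inhibition of yeast growth at or above a set limit in either of two replicates at 10 µM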;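 further: this counterscreen used the strain with wild-type TIM10; 0% = yeast with DMSO and 100% = medium wells lacking yeast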
* hit, by the source's call. An excerpt weighted towards active compounds, which were near 4.2% of everything screened.

`COc1ccc(CNC(=O)CCC(=O)N2CCN(S(=O)(=O)c3cc([N+](=O)[O-])ccc3C)CC2)cc1` gave V-ATPase pH 7.7, TIM10 inh 2.5, tim10-1 inh 7.1, tim23-1 inh 11.5 and NLRP3 yeast inh 18.5.
`CC(=O)c1cc2c(cc1N/C(=N/S(=O)(=O)c1ccc(C)cc1)c1ccccc1)OCO2` gave V-ATPase pH 1.1, TIM10 inh 42.7*, tim10-1 inh 25.7, tim23-1 inh 30.4, NLRP3 yeast inh 15.0, NALP1 inh 19.7 and TIM10 conf 2.1.
For COc1ccc(NC(=O)Cc2c(F)cccc2Cl)cc1 the results were V-ATPase pH -3.0, TIM10 inh -1.2, tim10-1 inh -21.5, tim23-1 inh 10.6, NLRP3 yeast inh 27.4 and NALP1 inh 17.4.
Screening O=C(N/N=C/c1ccncc1)c1cc2c(ccc3ccccc32)o1 returned V-ATPase pH 0.2, TIM10 inh 47.4*, tim10-1 inh -16.9, tim23-1 inh 7.2, NLRP3 yeast inh 18.5, NALP1 inh 19.0 and TIM10 conf 33.5*.
`O=C(COc1cccc(OC(F)F)c1)Nc1ccc(SC(F)F)cc1` gave V-ATPase pH -3.2, TIM10 inh 49.9*, tim10-1 inh 38.3, tim23-1 inh 43.8, NLRP3 yeast inh 34.1, NALP1 inh 8.1 and TIM10 conf 38.6*.
Screening Cc1ccc(NC(=O)c2ccc3c(c2)OCCO3)cc1S(=O)(=O)Nc1cccc(Cl)c1 returned V-ATPase pH -2.6, TIM10 inh 43.2*, tim10-1 inh 25.2, tim23-1 inh 35.1, NLRP3 yeast inh 6.9, NALP1 inh 13.2 and TIM10 conf -26.8.
`CCc1ccccc1NC(=S)N(Cc1cccs1)C1CCCC1` gave V-ATPase pH 4.6, TIM10 inh 40.1*, tim10-1 inh 34.2, tim23-1 inh 10.9, NLRP3 yeast inh -14.4, NALP1 inh 3.0 and TIM10 conf 15.3.
For CCc1ccccc1NC(=S)NCCSc1ccc(Cl)cc1 the results were V-ATPase pH 0.3, TIM10 inh 54.7*, tim10-1 inh 35.4, tim23-1 inh 17.5, NLRP3 yeast inh 24.9, NALP1 inh 3.9 and TIM10 conf 40.1*.
For Cc1cccc(/C=C2\CCC(=C3SCCCS3)C2=O)c1 the results were V-ATPase pH -0.7, TIM10 inh 44.4*, tim10-1 inh 34.1, tim23-1 inh 49.2, NLRP3 yeast inh 36.0, NALP1 inh 6.9 and TIM10 conf 66.2*.
Screening CCOC(=O)c1sc(=NC(=O)c2cccs2)n(C)c1C returned V-ATPase pH 0.1, TIM10 inh 58.7*, tim10-1 inh 0.9, tim23-1 inh 42.8, NLRP3 yeast inh 49.3, NALP1 inh -12.4 and TIM10 conf 46.4*.
CCCOc1ccc(N2C(=O)CC(N3CCN(C(=O)c4ccco4)CC3)C2=O)cc1 (configuration not stated) was read as V-ATPase pH 2.1, TIM10 inh 4.2, tim10-1 inh 14.6, tim23-1 inh 13.2, NLRP3 yeast inh 21.6 and NALP1 inh 44.7.
Screening CCCC(=O)NC(=S)Nc1cccc(NC(=O)c2ccccc2)c1 returned V-ATPase pH 2.7, TIM10 inh 18.6, tim10-1 inh 4.6, tim23-1 inh 7.6, NLRP3 yeast inh 17.9 and NALP1 inh 13.1.
CC1=C(C)CS(=O)N(c2ccc(S(N)(=O)=O)cc2)C1 (configuration not stated) was read as V-ATPase pH 15.7, TIM10 inh 26.5, tim10-1 inh 30.7, tim23-1 inh 22.8, NLRP3 yeast inh -11.0 and NALP1 inh 8.3.
For N#CCC(=O)Nc1ccc(C(=O)Nc2cccnc2)cc1 the results were V-ATPase pH 1.9, TIM10 inh -4.2, tim10-1 inh -7.6, tim23-1 inh 17.1, NLRP3 yeast inh 13.0 and NALP1 inh 24.1.
Nc1nc2nc(-c3ccccc3)cc(C(F)(F)F)c2s1 was read as V-ATPase pH 6.7, TIM10 inh 47.2*, tim10-1 inh 4.9, tim23-1 inh 47.3, NLRP3 yeast inh -17.0, NALP1 inh 18.6 and TIM10 conf 39.5*.
CCOC(=O)c1cccc(NC(=O)c2ccco2)c1 was read as V-ATPase pH -3.9, TIM10 inh 45.8*, tim10-1 inh 29.4, tim23-1 inh 45.2, NLRP3 yeast inh 39.2 and TIM10 conf 26.5.
For O=C(ONc1ccc(N=NC(=O)c2ccccc2O)cc1)c1ccccc1 the results were V-ATPase pH -2.7, TIM10 inh 41.9*, tim10-1 inh 39.4, tim23-1 inh 38.0, NLRP3 yeast inh 21.3, NALP1 inh 21.5 and TIM10 conf 8.0.
For CC1([N+](=O)[O-])COC(C=Cc2ccccc2)OC1 (configuration not stated) the results were V-ATPase pH 1.9.
For Cc1ccc(C)c(N2CCN(C(=O)C3CCN(c4nc(C)cc(C)n4)CC3)CC2)c1 the results were V-ATPase pH 1.7, TIM10 inh 37.9, tim10-1 inh 27.4, tim23-1 inh 39.0, NLRP3 yeast inh 6.6 and NALP1 inh 15.1.
`COC(=O)c1cc2ccccc2c(-c2c(OC)c(C(=O)OC)cc3ccccc23)c1OC` gave V-ATPase pH -3.6, TIM10 inh 44.0*, tim10-1 inh 30.4, tim23-1 inh 46.0, NLRP3 yeast inh 17.8, NALP1 inh 8.7 and TIM10 conf 29.9*.
`COc1ccc(/C(N)=N/OC(=O)c2ccc3ccccc3c2)cc1OC` gave V-ATPase pH 0.9.
`NC(=O)COC(=O)[C@H](Cc1ccccc1)NS(=O)(=O)c1ccc2c(c1)OCCO2` gave V-ATPase pH 3.9, TIM10 inh 6.9, tim10-1 inh -3.0, tim23-1 inh -4.7 and NLRP3 yeast inh 4.0.
O=[N+]([O-])c1ccc(Sc2nc3ccccc3o2)c([N+](=O)[O-])c1 was read as V-ATPase pH 8.0, TIM10 inh 47.0*, tim10-1 inh 19.4, tim23-1 inh -183.4, NLRP3 yeast inh 41.7, NALP1 inh 21.1 and TIM10 conf 68.1*.
For CCOC(=O)/C(=C\c1ccccc1)NC(=O)c1ccccc1 the results were V-ATPase pH -1.8, TIM10 inh 21.7, tim10-1 inh 30.8, tim23-1 inh 20.8, NLRP3 yeast inh -18.2 and NALP1 inh -1.4.
For CCOC(=O)C1CCN(C(=O)CCCNC(=O)Cn2cnc3sc(C)c(C)c3c2=O)CC1 the results were V-ATPase pH 3.7, TIM10 inh 11.5, tim10-1 inh -10.4, tim23-1 inh 8.4, NLRP3 yeast inh 9.1 and NALP1 inh 0.6.
Screening COc1cc(OC)cc(-c2cc3nc(C)c(CCC(=O)O)c(C)n3n2)c1 returned V-ATPase pH 2.8 and NALP1 inh -10.8.
